PubChem BioAssay AID2642 (Johns Hopkins Ion Channel Center, 2010)
In all, about 310,000 compounds went through this assay and about 3,900 (1.3%) were called active.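 Rule for the calls: active = compounds whose thallium flux B-score, printed positive for inhibition, exceeds three library SD while starting fluorescence stays within three; inactive = the rest.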 This excerpt belongs to a sample that is enriched for actives.

Target: Potassium voltage-gated channel subfamily KQT member 1 (Homo sapiens) (UniProt P51787)
Sequence (P51787 whole entry, looked up): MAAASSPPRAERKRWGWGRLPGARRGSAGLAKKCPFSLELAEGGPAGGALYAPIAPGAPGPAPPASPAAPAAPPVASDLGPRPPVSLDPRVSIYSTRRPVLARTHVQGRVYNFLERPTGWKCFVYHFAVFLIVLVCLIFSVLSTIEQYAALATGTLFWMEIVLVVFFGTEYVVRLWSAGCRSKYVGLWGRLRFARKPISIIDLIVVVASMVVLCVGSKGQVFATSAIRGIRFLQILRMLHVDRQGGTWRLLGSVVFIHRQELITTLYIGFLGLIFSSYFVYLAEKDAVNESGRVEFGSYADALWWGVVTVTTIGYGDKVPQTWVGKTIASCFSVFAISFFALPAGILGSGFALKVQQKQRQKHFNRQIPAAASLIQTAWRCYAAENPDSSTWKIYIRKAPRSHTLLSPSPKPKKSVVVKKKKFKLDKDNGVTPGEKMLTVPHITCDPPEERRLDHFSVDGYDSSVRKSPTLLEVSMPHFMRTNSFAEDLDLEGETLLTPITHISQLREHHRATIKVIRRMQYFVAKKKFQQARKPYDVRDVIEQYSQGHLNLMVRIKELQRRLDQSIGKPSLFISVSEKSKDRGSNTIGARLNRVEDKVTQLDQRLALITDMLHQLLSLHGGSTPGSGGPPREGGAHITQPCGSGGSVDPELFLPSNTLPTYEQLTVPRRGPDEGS
Assay: KCNQ1 potassium current blockers – cell-based, thallium flux, high-throughput, primary screen (AID 2642);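 note: channel opened by potassium depolarization with thallium stimulus after 20 min compound exposure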
Conditions: CHO-K1 KCNQ1, FluxOR thallium flux fluorescence, at 10 µM; active compounds read high

| Structure (SMILES) | B-score |
| --- | --- |
| CCc1ccc(OCC(=O)NCC(c2ccc(Cl)cc2)N2CCCCC2)cc1 (configuration not stated) | inactive |
| CC1CN(C(=S)Nc2ccc(Br)cc2Cl)CC(C)O1 (configuration not stated) | inactive |
| N#C/C(=C/c1ccc(N2CCCCC2)o1)C(=O)NCCc1c[nH]c2ccccc12 | 7 (active) |
| Cc1ccccc1C(=O)NNC(=O)CN1C(=O)c2ccccc2C1=O | inactive |
| O=C(c1cc(-c2ccco2)nc2ccccc12)N(Cc1nnc(-c2ccc(Cl)cc2)o1)C1CC1 | inactive |
| Cc1ccc(-n2ncc3c2CCCC3NC(=O)c2cnccn2)cc1C (configuration not stated) | inactive |
| COC(=O)CN1C(=O)[C@H]2[C@@H](/C=C/c3ccccc3)N3C(=O)CN(Cc4ccccc4)C(=O)[C@@]3(Cc3ccccc3)[C@H]2C1=O | inactive |
| CCCc1cc(=O)[nH]c(SCC(=O)Nc2sc3c(c2C#N)CCCC3)n1 | inactive |
| CC1(C)NC(=O)N(CC(=O)Nc2cc(C(F)(F)F)cc(C(F)(F)F)c2)C1=O | inactive |
| O=C(Nc1cccc([N+](=O)[O-])c1)N1CCc2ccccc2C1 | 7 (active) |
| COc1ccc(N2CCN(C(=O)Cn3cnc4sc(C)c(S(=O)(=O)N5CCOCC5)c4c3=O)CC2)cc1 | inactive |
| CCOC(=O)c1cc(C)sc1NC(=O)C1CCC1 | inactive |
| NS(=O)(=O)c1ccc(NC(=S)NC(=O)c2cccc(Br)c2)cc1 | inactive |
| COCn1c(C(O)c2ccccc2)cc2ccccc21 (configuration not stated) | inactive |
| CCCCCC(O)c1cccc(OCc2ccc3ccccc3n2)c1 (configuration not stated) | 6 (active) |
| Cc1ccc2nc(C)c3c(c2c1)N(c1ccccc1)CC3 | 7 (active) |
| CCOc1ccc(CN(Cc2ccco2)S(=O)(=O)c2ccc(-n3cnnn3)c(OC)c2)cc1 | inactive |
| O=C(CCl)Nc1ccc(Sc2ccc(NC(=O)CCl)cc2)cc1 | inactive |
| CCc1cccc(NC(=O)C2CCCN(S(=O)(=O)c3ccc4[nH]c(=O)ccc4c3)C2)c1 (configuration not stated) | inactive |
| CCOC(=O)c1ccc(NC(=O)CCn2c(=O)oc3ccccc32)cc1 | inactive |
| Fc1ccc(N2N=C(c3cccs3)CC2c2ccco2)c(F)c1 (configuration not stated) | 6 (active) |
| COC(=O)c1ccc(NC(=O)Nc2ccc(C)cc2)cc1 | 7 (active) |

| Structure (SMILES) | B-score |
| --- | --- |
| Cc1onc(-c2ccccc2)c1C(=O)NNC(=S)NC(=O)c1ccc(F)cc1 | inactive |
| CSc1nsc(NC(=O)Nc2ccccc2)n1 | inactive |
| CCOC(=O)N1CCN(c2c(NCCCN3CCCC(C)C3)c(=O)c2=O)CC1 (configuration not stated) | inactive |
| CSc1ccccc1NC(=O)c1cc(C2CC2)on1 | inactive |
| CC(=O)NCc1ccc(S(=O)(=O)NC2CCN(Cc3ccccc3)CC2)cc1 | inactive |
| CC(C)CN(Cc1c(O)ccc2c(=O)c(-c3ccccc3)coc12)CC(C)C | inactive |
| FC(F)(F)c1cc(-c2ccco2)nc(NCc2ccc(Cl)cc2)n1 | 11 (active) |
| CS(=O)(=O)N(CC(=O)Nc1ccc(Cl)c(Cl)c1)C1CCCCC1 | 7 (active) |
| Brc1ccccc1/C=N/Nc1nc2ccccc2o1 | inactive |
| Oc1cccc(/C=N/Nc2ccc(Cl)nn2)c1O | inactive |
| N#Cc1cccc(Nc2c3c(nc4ccccc24)CCCC3)c1 | inactive |
| CNC(=O)c1ccsc1NC(=O)c1ccc(S(=O)(=O)N2CCOCC2)cc1 | inactive |
| COc1cc(NC(=O)c2ccccc2NS(=O)(=O)c2ccc(Cl)s2)cc(OC)c1 | 8 (active) |
| Cn1nc(C(F)(F)F)cc1-c1ccc(/C=C(\C#N)C(=O)c2cccc(C(F)(F)F)c2)s1 | 8 (active) |
| COc1ccc2c(c1)CCc1cn3ncc(C#N)c3nc1-2 | inactive |
| CC1(C)CC(N2CCN(C(c3ccccc3)c3ccccc3)CC2)=CC(=[N+]2CCCCC2)C1 | 9 (active) |
| CSCCC(NS(=O)(=O)/C=C/c1ccccc1)C(=O)N1CCC(C)CC1 (configuration not stated) | inactive |
| CCOC(=O)C1CCN(c2ncnc3c2oc2ccc(Br)cc23)CC1 | 9 (active) |
| COc1ccc(C)cc1NC(=O)C(Sc1ccccc1)c1ccccc1 (configuration not stated) | 6 (active) |
| COc1ccc(Cc2nnc(SCC(=O)Nc3ccc(C)c(C)c3)o2)cc1OC | inactive |
| COc1ccccc1N1CCN(C(=O)c2cn(-c3ccccc3)nc2-c2cccnc2)CC1 | inactive |
| Cc1cc(C(=O)NC2CCCc3c2cnn3-c2cccc(C)c2C)c(C)o1 (configuration not stated) | inactive |

| Structure (SMILES) | B-score |
| --- | --- |
| Cc1cccc(NC(=O)c2ccc([N+](=O)[O-])o2)c1 | inactive |
| O=C(Nc1cccnc1)c1cc2cc(Br)ccc2oc1=O | inactive |
| Cc1c(C(=O)OC(C)C)sc(NC(=O)c2cccnc2)c1C#N | 9 (active) |
| Cc1ccc(S(=O)(=O)NC(=O)Nc2nc(-c3ccc(F)c(F)c3)cs2)cc1 | inactive |
| CC(=O)c1cccc(NC(=O)c2ccncc2)c1 | inactive |
| O=C1OC(OC(=O)c2ccccc2Br)C(N2CCOCC2)=C1Cl (configuration not stated) | inactive |
| Cc1cc(Br)ccc1NC(=O)c1cnc(N2CCN(c3ccccn3)CC2)c2ccccc12 | 7 (active) |
| CN(C)S(=O)(=O)c1cccc(NC(=O)COC(=O)C2(c3ccccc3F)CCCC2)c1 | inactive |
| COc1ccc(CCNC(=O)CN(c2ccccc2)S(C)(=O)=O)cc1 | inactive |
| COc1ccc(Cl)cc1NC(=O)NCC1CCN(Cc2ccccc2F)CC1 | inactive |
| COc1cccc2c1OCC(C(=O)NCc1ccc(Cl)cc1Cl)=C2 | inactive |
| CC(C)[C@H](NC(=O)N1CCn2c1nc1ccccc12)C(=O)NCCc1ccccc1 | inactive |
| Cn1nc(-c2ccccc2)c(CSc2cccc(Cl)c2)c1Cl | 6 (active) |
| COc1cc2c3c(c1)/C(=C1/SC(=S)NC1=O)C(=O)N3C(C)(C)C=C2C | inactive |
| COc1ccc(S(=O)(=O)N2CCN(C(=S)NCC3CCCO3)CC2)cc1OC (configuration not stated) | inactive |
| CC(C)NS(=O)(=O)c1ccc(NC(=O)C2CCCCC2)cc1 | inactive |
| Cc1cccc(-n2cc(CN3CCN(C(=O)c4ncn[nH]4)CC3)c(-c3cccc(F)c3)n2)c1 | 10 (active) |
| Cc1cccc(NC(=O)c2ccc3c(=O)n(CC4CCCO4)c(=S)[nH]c3c2)c1 (configuration not stated) | inactive |
| COc1cc(C(=O)NCC(=O)N2CC=C(c3ccccc3)CC2)cc(OC)c1OC | inactive |
| Cc1cc(OCC(=O)N2CCN(c3ncccn3)CC2)ccc1Cl | inactive |
| CC(C)(C)OC(=O)N/N=C/c1cn(-c2ccccc2)nc1-c1cccnc1 | inactive |
| COc1cccc2c(C)c(C(=O)O)[nH]c12 | inactive |

| Structure (SMILES) | B-score |
| --- | --- |
| COc1ccc(NC(=O)NNC(=O)COc2cc(C)c(Cl)c(C)c2)c(OC)c1 | inactive |
| O=C(Cc1ccsc1)N1CCN(S(=O)(=O)c2cc(C(F)(F)F)cc(C(F)(F)F)c2)CC1 | inactive |
| Cc1sc(NC(=O)c2ccc3ncsc3c2)c(C(N)=O)c1C | inactive |
| CCN(c1ccc(NC(=O)COC(=O)CCc2nc3ccccc3n2-c2ccccc2)cc1)C(C)C | inactive |
| O=C(NC1CCC(O)CC1)c1ccccc1OCc1ccc(F)cc1 (configuration not stated) | inactive |
| Cc1ccc(-n2ncc(C(=O)NC3CC3)c2C2CCN(C(=O)OC(C)(C)C)CC2)c(C)c1 | inactive |
| CSCCC(NC(=O)COc1ccccc1)C(=O)OCCOc1ccc(Br)cc1 (configuration not stated) | inactive |
| CN(C)Cc1ccccc1C1(O)c2ccccc2CSc2ccccc21 (configuration not stated) | 7 (active) |
| CN(C)/C=C(/C(=O)c1ccc(F)cc1)S(=O)(=O)c1ccc(F)cc1 | inactive |
| COc1ccccc1CC(=O)NCCc1c[nH]c2ccccc12 | inactive |
| Cc1cc(C)cc(NS(=O)(=O)Cc2ccccc2)c1 | inactive |
| CON(C)S(=O)(=O)c1ccc2c(c1)NC(=O)C1CCCN21 (configuration not stated) | inactive |
| Cc1ccc(C(=O)OCC(=O)NC(=O)Cc2ccccc2)c(O)c1 | inactive |
| O=C(CCc1ccccc1)Nc1ncc([N+](=O)[O-])s1 | inactive |
| CN(C)c1ccc(/C=N\S(=O)(=O)c2ccccc2)cc1 | inactive |
| CC1(c2nnc(Cc3ccccc3)o2)CC(c2ccccc2F)=NO1 (configuration not stated) | inactive |
| Brc1ccc(C2CC(c3ccccc3)=Nc3ccccc3N2)cc1 (configuration not stated) | 10 (active) |
| CCC(C)[C@@H](C(=O)N1CCNCC1)n1cc(CCCCN)nn1 (some centres not stated) | inactive |
| Cc1noc(C)c1CSCC(=O)N(CCC(C)C)c1c(N)n(Cc2ccccc2)c(=O)[nH]c1=O | inactive |
| CCOC(=O)c1cnc2c(c(C)nn2CC)c1Cl | inactive |
| Cc1ccccc1NC(=O)Nc1ccccc1N1CCCCC1 | inactive |
| CN(C)CCCN(C(=O)c1ccc(S(=O)(=O)N2CCCc3ccccc32)cc1)c1nc2ccc(F)cc2s1 | inactive |

| Structure (SMILES) | B-score |
| --- | --- |
| CCOc1ccc(-c2cc(C(=O)N/N=C/c3ccc(O)cc3)c3ccccc3n2)cc1 | inactive |
| Cc1cccc(N2CCN(C(c3ccccc3)c3nnnn3CC3CCCO3)CC2)c1C (configuration not stated) | 6 (active) |
| Cc1cccc(CN2CCC(n3nccc3NC(=O)c3ccccc3C)CC2)n1 | inactive |
| CC1CC(=S)Nc2ccccc2N1Cc1ccccc1 (configuration not stated) | inactive |
| CC1CCCN(C(C(=O)Nc2ccc(C(C)C)cc2)c2ccc3c(c2)OCO3)C1 (configuration not stated) | 7 (active) |
| O=C(O)c1ccccc1-c1ccccc1C(=O)Nc1ccccc1Br | inactive |
| CC1CCc2c(c3ccccc3[nH]c2=O)O1 (configuration not stated) | inactive |
| Cc1ccc(-c2nn(-c3ccccc3)cc2CN(Cc2ccccc2)C(=O)CCC(=O)O)o1 | inactive |
| Cc1ccc(NC(=S)Nc2ccc(F)cc2)cc1 | inactive |
| COc1ccc(C2NC(=O)C(=O)/C2=C(\O)c2ccc(Cl)cc2)cc1OC (configuration not stated) | inactive |
| C=CCSc1nsc(NC(=O)Nc2cccc(C(C)=O)c2)n1 | 12 (active) |
| CC(/C=C/c1ccccc1)=N\NC(=O)C1CC1(C)c1ccccc1 (configuration not stated) | 9 (active) |
| COC(=O)c1ccc(COC(=O)C2CCN(S(=O)(=O)c3c(Cl)cccc3Cl)CC2)o1 | inactive |
| Cc1nc(C(=O)NCc2ccccc2)sc1C1(C)CC(c2cccnc2)=NO1 (configuration not stated) | inactive |
| CC1CCCC(N2CCN(C(=O)c3ccc(F)cc3)CC2)C1 (configuration not stated) | inactive |
| COc1cc(C(=O)N/C(=C\c2cn(C)c3ccccc23)C(=O)N2CCOCC2)cc(OC)c1OC | inactive |
| Cc1ccc(OCC(=O)Nc2ccccc2C(=O)NC2CC2)cc1C | inactive |
| CCOC(=O)N1CCN(C(=O)C2CCN(S(=O)(=O)c3cc(Cl)ccc3OCC)CC2)CC1 | inactive |
| Cc1ccc2c(Cl)c(C(=O)Nc3nn[nH]n3)sc2c1 | inactive |
